From PubChem BioAssay (NCATS)
Where “and” joins values, the source holds several entries; their conditions need not be identical. Equal entries are not always repeated. Results filed as inconclusive are left out. Calls of active or inactive are those of the source. Unless noted, calls come from the whole dose curve; as a rule, active = well fitted curve in the direction sought with a large enough effect; inconclusive = small, poorly fitted or top-dose-only effect, or another doubt; inactive = no such curve, though single readings can be large; an effect the other way counts as inactive or inconclusive.

Legend:
[1] = qHTS profiling of the MIPE4 collection as inhibitors of Plasmodium falciparum (3D7) proliferation (AID 743344; call rule not given here;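 note: scaled between DMSO vehicle wells and 0.29 µM artemisinin as full inhibition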); details: P. falciparum 3D7 in erythrocytes, SYBR Green DNA fluorescence, 72 h; at 28.5 µM unless noted
In short: (§1)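 Parasite DNA was quantified by SYBR Green I fluorescence (ex 485, em 535 nm) after overnight lysis in saponin/Triton buffer at room temperature. Cultures at 0.3% parasitemia and 2.5% hematocrit were first exposed to compound for 72 h at 37 C; signals were normalised to artemisinin (0.29 uM) and vehicle wells.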

[2] = qHTS profiling of the MIPE4 collection as inhibitors of Plasmodium falciparum (DD2) proliferation (Rep 2) (AID 743346; call rule not given here); details: P. falciparum Dd2 in erythrocytes, SYBR Green DNA, 72 h; at 28.5 µM unless noted
In short: as §1

[3] = qHTS profiling of the MIPE4 collection as inhibitors of Plasmodium falciparum (HB3) proliferation (AID 743347; call rule not given here;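 note: plate controls were DMSO vehicle wells for no effect and artemisinin wells for full effect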); details: P. falciparum HB3 in erythrocytes, SYBR Green DNA, 72 h; at 28.5 µM unless noted
In short: as §1

[4] = target: RecQ-like DNA helicase BLM (Homo sapiens) (UniProt P54132); test: qHTS Validation Assay for Inhibitors of Bloom's syndrome helicase (BLM) (AID 2364); details: BLM helicase DNA unwinding, fluorescence, in vitro; series mostly up to 57.1 µM; note: potency is the fitted concentration of half-maximal effect
In short: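 Forked 20-bp duplex substrate (200 nM, TAMRA/BHQ-2) plus 2 mM ATP added after 15 min compound preincubation with 50 nM enzyme, pH 8.0, poly(dI-dC) 2.5 ug/ml. Strand separation followed by fluorescence (525/598 nm) over 2 h, normalized to enzyme-free and DMSO controls.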

[5] = target: Thioredoxin reductase 1, cytoplasmic (Rattus norvegicus) (UniProt O89049); test: qHTS Assay for Substrates of Mammalian Selenoprotein Thioredoxin Reductase 1 (TrxR1) (AID 488772); details: purified TrxR1, NADPH consumption substrate assay; series mostly up to 57.1 µM;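 note: 0% is about no effect; a drop in NADPH fluorescence below the no-compound background marks a TrxR1 substrate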
In short: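 In this dual-purpose format, potential substrates are identified from the first fluorescence read after selenite addition, not from the 8-minute delta. Rat enzyme is preincubated with NADPH and then with compound at ~22 deg C.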

[6] = target: DNA repair nuclease/redox regulator APEX1 (Homo sapiens) (UniProt P27695); test: qHTS Validation Assay for Inhibitors of the Human Apurinic/apyrimidinic Endonuclease 1 (APE1) (AID 1705; note: potency is the fitted concentration of half-maximal effect); details: purified APE1 endonuclease activity, fluorescence, titration; series mostly up to 57.1 µM
In short: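 Substrate: 50 nM final fluorophore/quencher THF-abasic duplex. Enzyme preincubated with compounds 15 min, RT. Progress derived from fluorescence difference, third minus first kinetic read.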

[7] = NCATS anti-infectives library activity on HEK293 viability as a counter-qHTS vs the C. elegans viability qHTS (AID 1745854); details: HEK293 viability counter-screen; series mostly up to 41.8 µM;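 note: HEK293 cells exposed to compounds for 24 hr before the viability read; % is set by controls: 0 for no effect and ±100 for the full control effect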
In short: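 Counter-screen for cytotoxicity: HEK293, 24 hr, 37C, compounds up to 41.7 uM final (a dilution series, 1:5). Readout CellTiter-Glo luminescence, 10 min RT. Digitonin control, 83.3 uM final.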

[8] = qHTS profiling of the MIPE4 collection as inhibitors of Plasmodium falciparum (DD2) proliferation (AID 743345; call rule not given here); details: P. falciparum Dd2 in erythrocytes, SYBR Green DNA, 72 h; at 28.5 µM unless noted
In short: as §1

[9] = VSVG counterscreen qHTS to identify inhibitors of SARS-CoV-2 cell entry (AID 1645847; calls by dose curve; note: potency is the fitted concentration of half-maximal effect; nearly all actives have a fitted effect of over 65% in size); details: VSV-G pseudotyped particle entry, luciferase; series mostly up to 57.2 µM
In short: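 Entry of VSV-G pseudotyped particles into human ACE2-expressing HEK293 cells was measured by luciferase luminescence 48 h after infection, with compound added 1 h beforehand.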

[10] = target: Rap guanine nucleotide exchange factor 3 (Homo sapiens) (UniProt O95398); test: Confirmatory qHTS for agonist of cAMP-regulated guanine nucleotide exchange factor 3 (EPAC1) (AID 1645881); details: EPAC1 Rap1B BODIPY-GDP exchange fluorescence, 100% = cAMP control response; series mostly up to 154 µM;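 note: EPAC1 catalysed release of BODIPY-GDP from Rap1B seen as fluorescence loss; nearly all actives have a fitted effect of over 75% in size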
[11] = target: Rap guanine nucleotide exchange factor 4 (Homo sapiens) (UniProt Q8WZA2); test: Confirmatory qHTS for agonist of cAMP-regulated guanine nucleotide exchange factor 4 (EPAC2) (AID 1645884); details: EPAC2 GEF activity, Rap1B-BODIPY-GDP fluorescence, percent relative to cAMP agonist control; series mostly up to 154 µM;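 note: nucleotide exchange releases bodipy-GDP from Rap1 and this lowers its fluorescence; % is set by controls: 0 for no effect and ±100 for the full control effect; nearly all actives have a fitted effect of over 65% in size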
[12] = qHTS for differential inhibitors of proliferation of Plasmodium falciparum line D10 (AID 1877); details: series mostly up to 28.7 µM;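 note: potency is the fitted concentration of half-maximal effect; parasites grown with compound for 72 h before DNA staining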
[13] = qHTS for differential inhibitors of proliferation of Plasmodium falciparum line HB3 (AID 1886); details: Potency: Plasmodium falciparum HB3 proliferation inhibition; series mostly up to 28.7 µM;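 note: potency is the fitted concentration of half-maximal effect; parasites grown with compound for 72 h before SYBR Green readout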
[14] = qHTS assay for small molecule antagonists of peroxisome proliferator-activated receptor delta signaling (AID 588535; active = well fitted inhibition curve with a large enough effect in the signal ratio, with a control signal flat, not every such curve was filed as active; the % refers to the signal ratio;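 for max response: cells co-treated with a PPAR-delta agonist as stimulator during compound exposure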); details: HEK293T PPARd-UAS-bla, beta-lactamase FRET ratio, 18 h; 460 nm channel
In short: (§2)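 Titrations were run on PPAR-delta-UAS-bla HEK293T cells in charcoal/dextran-stripped serum, incubated 18 h at 37 C. CCF4 fluorescence (460/530 nm) after 2 h RT; Hill equation yields IC50 and maximal response.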

[15] = target: Peroxisome proliferator-activated receptor delta (Homo sapiens) (UniProt Q03181); test: as above; details: HEK293T PPARd-UAS-bla, beta-lactamase FRET ratio, 18 h; series mostly up to 76.7 µM
In short: as §2

[16] = target: Cytochrome P450 2C9 (Homo sapiens) (UniProt P11712); test: qHTS Assay for Inhibitors and Substrates of Cytochrome P450 2C9 (AID 883); details: recombinant CYP2C9, luciferin-H luminescence, 60 min; series mostly up to 57.1 µM; note: % is set by controls: 0 for no effect and ±100 for the full control effect; nearly all actives have a fitted effect of over 60% in size
In short: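 Luminescent read-out of deoxyluciferin hydroxylation, normalized to 57uM sulphaphenazole (AC100). Reaction: 10nM enzyme, 100uM Luciferin-H (equal to KM), 25mM KPO4, 10 min compound preincubation, then 60 min with NADPH regeneration, both at 37C.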

[17] = target: Cytochrome P450 2D6 (Homo sapiens) (UniProt P10635); test: qHTS Assay for Inhibitors and Substrates of Cytochrome P450 2D6 (AID 891); details: recombinant CYP2D6, luciferin-ME EGE luminescence; series mostly up to 57.1 µM; note: nearly all actives have a fitted effect of over 60% in size; note: potency is the fitted concentration of half-maximal effect
In short: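 Luminescent read-out of luciferin formed by 5 nM human CYP2D6 demethylating 30 uM Luciferin-ME EGE (Km level) over 60 min at room temperature after NADPH regeneration addition. Data normalized to full inhibition by 1.43 uM quinidine.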

[18] = Validation screen for small molecules that induce DNA re-replication in MCF 10A normal breast cells (AID 463097); details: MCF 10A cells, DNA re-replication phenotype imaging; series mostly up to 46.1 µM; note: potency is the fitted concentration of half-maximal effect; nearly all actives have a fitted effect of over 60% in size
In short: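 Following 48 hr compound incubation (37 C, 5% CO2), MCF 10A cells receive Hoechst for 40 min at 37 C. Nuclei are then scanned (excitation 405 nm, emission 500-530 nm) for total fluorescence intensity.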

[19] = qHTS assay to identify small molecules that stimulate interleukin-8 (IL-8) secretion (AID 651758; active = well fitted activation curve with a large enough effect in the signal ratio; the % refers to the signal ratio; note: 0% is about no effect); details: HTRF ratio (665/615); series mostly up to 92.2 µM
In short: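 Secreted IL-8 measured homogeneously by TR-FRET (two labelled anti-IL-8 antibodies, 1-3 h at room temperature) after a 16 h, 37 C compound treatment of THP-1 cells at 2000 cells/well.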

[20] = qHTS Assay for Identifying Gametocytocidal Compounds (AID 743244);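 note: % is set by controls: 0 for no effect and ±100 for the full control effect; actives lower the fluorescent signal which means gametocytes are killed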; details: P. falciparum 3D7 stage III-V gametocytes, alamarBlue, 72 h; max response: stronger effect = lower value
In short: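 3D7 gametocytes, stages III–V, 20,000/well; cpd 72 h, 37 °C/5% CO2; + alamarBlue 24 h; fluor. Ex 525/Em 598.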

Sequence of Peroxisome proliferator-activated receptor delta (Homo sapiens) (Q03181 whole entry, looked up): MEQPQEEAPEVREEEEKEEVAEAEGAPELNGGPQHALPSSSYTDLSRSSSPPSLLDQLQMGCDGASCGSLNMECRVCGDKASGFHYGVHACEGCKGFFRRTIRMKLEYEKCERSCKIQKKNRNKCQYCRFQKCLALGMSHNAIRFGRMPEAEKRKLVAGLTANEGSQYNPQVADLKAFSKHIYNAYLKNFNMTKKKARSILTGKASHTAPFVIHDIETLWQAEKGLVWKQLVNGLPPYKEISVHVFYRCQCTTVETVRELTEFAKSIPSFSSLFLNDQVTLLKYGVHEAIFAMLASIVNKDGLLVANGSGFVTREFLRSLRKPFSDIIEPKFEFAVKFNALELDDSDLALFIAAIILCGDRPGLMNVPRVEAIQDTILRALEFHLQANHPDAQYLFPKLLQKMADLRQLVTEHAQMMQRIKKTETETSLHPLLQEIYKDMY
Sequence of Cytochrome P450 2D6 (Homo sapiens) (P10635 whole entry, looked up): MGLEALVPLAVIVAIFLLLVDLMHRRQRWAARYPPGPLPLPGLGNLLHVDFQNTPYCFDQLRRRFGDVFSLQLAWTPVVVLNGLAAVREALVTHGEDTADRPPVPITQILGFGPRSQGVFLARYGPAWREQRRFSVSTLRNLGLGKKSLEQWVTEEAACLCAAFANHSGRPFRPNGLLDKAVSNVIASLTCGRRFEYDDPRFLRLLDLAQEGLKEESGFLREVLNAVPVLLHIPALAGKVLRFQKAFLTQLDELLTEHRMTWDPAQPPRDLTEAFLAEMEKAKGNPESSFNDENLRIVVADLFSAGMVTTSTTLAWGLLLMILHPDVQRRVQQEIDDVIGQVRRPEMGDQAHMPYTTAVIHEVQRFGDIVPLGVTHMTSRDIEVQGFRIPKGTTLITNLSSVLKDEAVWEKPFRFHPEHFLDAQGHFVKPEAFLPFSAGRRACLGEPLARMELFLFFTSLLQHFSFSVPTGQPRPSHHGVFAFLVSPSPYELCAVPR
Sequence of Thioredoxin reductase 1, cytoplasmic (Rattus norvegicus) (O89049 whole entry, looked up): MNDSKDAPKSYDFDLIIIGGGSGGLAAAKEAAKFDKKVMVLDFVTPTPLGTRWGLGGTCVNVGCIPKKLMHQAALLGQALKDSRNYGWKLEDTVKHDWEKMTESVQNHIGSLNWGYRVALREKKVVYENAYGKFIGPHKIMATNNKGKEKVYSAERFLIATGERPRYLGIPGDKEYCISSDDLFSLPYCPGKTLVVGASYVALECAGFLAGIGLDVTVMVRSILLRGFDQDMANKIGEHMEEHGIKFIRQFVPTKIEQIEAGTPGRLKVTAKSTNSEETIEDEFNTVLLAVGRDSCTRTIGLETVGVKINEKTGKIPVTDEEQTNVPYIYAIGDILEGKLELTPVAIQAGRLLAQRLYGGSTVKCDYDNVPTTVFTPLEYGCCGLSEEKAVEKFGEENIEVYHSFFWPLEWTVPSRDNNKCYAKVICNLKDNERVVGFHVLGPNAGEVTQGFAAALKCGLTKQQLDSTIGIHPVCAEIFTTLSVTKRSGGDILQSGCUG
Sequence of DNA repair nuclease/redox regulator APEX1 (Homo sapiens) (P27695 whole entry, looked up): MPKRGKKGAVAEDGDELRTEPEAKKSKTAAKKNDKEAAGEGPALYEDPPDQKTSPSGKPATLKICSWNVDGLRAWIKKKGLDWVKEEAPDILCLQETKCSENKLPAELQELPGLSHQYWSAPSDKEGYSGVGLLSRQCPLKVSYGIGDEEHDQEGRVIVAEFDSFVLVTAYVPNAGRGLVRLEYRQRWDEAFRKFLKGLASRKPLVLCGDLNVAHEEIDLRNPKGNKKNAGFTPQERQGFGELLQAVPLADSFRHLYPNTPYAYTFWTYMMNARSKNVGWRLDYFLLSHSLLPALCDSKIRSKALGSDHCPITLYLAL
Sequence of Cytochrome P450 2C9 (Homo sapiens) (P11712 whole entry, looked up): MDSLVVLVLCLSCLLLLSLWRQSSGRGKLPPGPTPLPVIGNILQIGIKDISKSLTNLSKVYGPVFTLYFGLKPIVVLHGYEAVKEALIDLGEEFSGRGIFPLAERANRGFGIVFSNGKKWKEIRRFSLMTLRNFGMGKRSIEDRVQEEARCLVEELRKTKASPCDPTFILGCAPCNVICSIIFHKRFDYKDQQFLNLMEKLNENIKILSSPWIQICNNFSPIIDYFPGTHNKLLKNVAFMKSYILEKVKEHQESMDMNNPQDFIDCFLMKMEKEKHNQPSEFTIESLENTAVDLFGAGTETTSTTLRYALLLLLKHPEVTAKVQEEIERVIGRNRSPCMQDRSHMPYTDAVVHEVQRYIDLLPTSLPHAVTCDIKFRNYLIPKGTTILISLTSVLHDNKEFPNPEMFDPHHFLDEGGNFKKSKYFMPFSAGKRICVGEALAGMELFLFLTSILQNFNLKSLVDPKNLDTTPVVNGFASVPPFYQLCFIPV
Sequence of Rap guanine nucleotide exchange factor 3 (Homo sapiens) (O95398 whole entry, looked up): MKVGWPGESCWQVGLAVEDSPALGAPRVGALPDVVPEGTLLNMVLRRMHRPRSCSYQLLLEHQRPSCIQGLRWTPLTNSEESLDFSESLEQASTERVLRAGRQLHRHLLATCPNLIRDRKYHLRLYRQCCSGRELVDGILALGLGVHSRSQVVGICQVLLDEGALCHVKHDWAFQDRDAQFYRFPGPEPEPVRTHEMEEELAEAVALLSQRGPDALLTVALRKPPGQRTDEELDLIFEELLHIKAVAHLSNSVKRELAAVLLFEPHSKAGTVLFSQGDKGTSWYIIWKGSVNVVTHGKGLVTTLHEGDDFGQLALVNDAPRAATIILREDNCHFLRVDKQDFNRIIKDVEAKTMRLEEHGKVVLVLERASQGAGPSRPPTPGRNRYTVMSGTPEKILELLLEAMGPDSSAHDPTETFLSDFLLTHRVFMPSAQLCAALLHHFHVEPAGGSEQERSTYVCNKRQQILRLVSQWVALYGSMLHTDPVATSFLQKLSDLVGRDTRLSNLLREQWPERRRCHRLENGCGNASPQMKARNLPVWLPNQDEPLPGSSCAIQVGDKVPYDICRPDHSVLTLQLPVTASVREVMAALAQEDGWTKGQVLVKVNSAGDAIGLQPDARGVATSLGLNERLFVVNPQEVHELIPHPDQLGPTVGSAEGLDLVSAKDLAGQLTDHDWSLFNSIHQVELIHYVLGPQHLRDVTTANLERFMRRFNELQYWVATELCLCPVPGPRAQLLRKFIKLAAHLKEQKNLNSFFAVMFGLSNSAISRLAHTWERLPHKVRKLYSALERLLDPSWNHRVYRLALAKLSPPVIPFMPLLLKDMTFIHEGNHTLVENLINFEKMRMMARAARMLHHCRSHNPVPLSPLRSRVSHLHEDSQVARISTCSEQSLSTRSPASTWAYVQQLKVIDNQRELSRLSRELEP
Sequence of Rap guanine nucleotide exchange factor 4 (Homo sapiens) (Q8WZA2 whole entry, looked up): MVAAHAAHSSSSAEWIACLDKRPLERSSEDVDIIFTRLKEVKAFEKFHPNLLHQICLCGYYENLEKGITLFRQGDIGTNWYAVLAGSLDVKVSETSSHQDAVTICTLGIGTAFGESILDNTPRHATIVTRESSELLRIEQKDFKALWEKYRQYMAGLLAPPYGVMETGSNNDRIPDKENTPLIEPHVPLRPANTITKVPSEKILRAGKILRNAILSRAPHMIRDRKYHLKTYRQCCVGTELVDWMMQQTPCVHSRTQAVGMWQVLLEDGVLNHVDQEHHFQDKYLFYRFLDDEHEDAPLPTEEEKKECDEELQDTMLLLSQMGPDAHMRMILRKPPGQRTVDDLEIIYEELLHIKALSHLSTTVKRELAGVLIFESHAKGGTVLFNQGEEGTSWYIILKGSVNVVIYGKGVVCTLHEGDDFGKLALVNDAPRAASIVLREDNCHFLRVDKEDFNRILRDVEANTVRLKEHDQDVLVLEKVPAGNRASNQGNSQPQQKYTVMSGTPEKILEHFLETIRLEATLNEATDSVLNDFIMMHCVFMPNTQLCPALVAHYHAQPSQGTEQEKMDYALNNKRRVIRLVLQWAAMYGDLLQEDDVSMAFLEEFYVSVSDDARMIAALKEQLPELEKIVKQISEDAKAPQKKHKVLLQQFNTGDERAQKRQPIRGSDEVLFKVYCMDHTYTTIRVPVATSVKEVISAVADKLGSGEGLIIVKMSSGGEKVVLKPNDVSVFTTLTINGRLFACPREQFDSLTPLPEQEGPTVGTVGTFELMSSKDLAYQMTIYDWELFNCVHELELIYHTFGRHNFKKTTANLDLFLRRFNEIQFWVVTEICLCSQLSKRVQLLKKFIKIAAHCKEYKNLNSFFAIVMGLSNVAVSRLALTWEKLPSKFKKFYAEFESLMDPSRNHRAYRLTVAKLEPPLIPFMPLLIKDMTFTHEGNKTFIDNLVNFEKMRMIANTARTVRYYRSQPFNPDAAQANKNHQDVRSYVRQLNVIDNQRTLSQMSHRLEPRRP

CC[C@H](C=C[C@@H](C)[C@H]1CC[C@H]2[C@@H]3CC=C4C[C@@H](O)CC[C@]4(C)[C@@H]3CC[C@]12C)C(C)C
parasite growth, % of DMSO control [1]: 84.3% [at 9.64 µM]
parasite growth, % of control (lower = inhibition) [2]: 117% [at 9.64 µM]
growth, % of control [3]: 89% [at 9.64 µM]

Nc1nc(N)c2nc(CNc3ccc(C(=O)NC(CCC(=O)O)C(=O)O)cc3)cnc2n1 (stereo not given)
Potency [4]: 20 µM (active)
outcome [5]: inactive

Oc1ccccc1O
Potency [6]: 35.5 µM (active)

COC1=C[C@]23CCCN2CCc2cc4c(cc2[C@@H]3[C@@H]1O)OCO4
Potency [7]: inactive

CC[C@H](CC#N)OC(=O)N[C@@H](C)c1cccc(NC(=O)Nc2ccc(-c3cnco3)c(OC)c2)c1
parasite growth remaining, % of DMSO control (lower = more inhibition) [8]: 66.9%

Cc1ccccc1C(=O)c1ccc(Nc2ccc(Br)cc2N)cc1Cl
Potency [9]: 24.1 µM (active)

CC(C)COC(=O)c1ccccc1C(=O)OCC(C)C
outcome [10]: inactive
outcome [11]: inactive

N#C/C(=C\c1ccc(O)c(O)c1)C(=O)NCCCNC(=O)/C(C#N)=C/c1ccc(O)c(O)c1
Potency [12]: 2.24 µM (active)
Potency [13]: 2 µM (active)

NO
Potency [6]: inactive

c1ccc2c(c1)-c1cccc3cccc-2c13
max response [14]: 27.3%
outcome [15]: inactive

O=c1cc(-c2ccc(O)c(O)c2)oc2cc(O)cc(O)c12
parasite growth remaining, % of DMSO control (lower = more inhibition) [8]: 89.2%

Nc1nc2[nH]c(=O)cnc2c(=O)[nH]1
outcome [5]: inactive

CC1=C[C@@H]2c3cccc4[nH]cc(c34)C[C@H]2N(C)C1
Potency [16]: inactive
Potency [17]: 2 µM (active)

Nc1nc2ccc(Cl)cc2c2nc(-c3ccco3)nn12
Potency [16]: inactive
Potency [17]: inactive

c1ccc(Nc2ccc3ccccc3c2)cc1
max response [14]: 41.7% and -2.21%
outcome [15]: inactive

COc1cc([C@@H]2c3cc4c(cc3[C@H](O)C3COC(=O)[C@@H]32)OCO4)cc(OC)c1OC (stereo not given in full)
Potency [13]: 15.8 µM (active)
Potency [18]: 0.0355 µM (active)

O=c1oc(Cl)c(Cl)c2ccccc12
Potency [18]: 5.01 µM (active)

CC(=O)/C=C/c1ccccc1
max response [14]: 11.6%
outcome [15]: inactive
Potency [19]: inactive

COC1=CC(=O)OC(CCc2ccc3c(c2)OCO3)C1 (stereo not given)
Potency [19]: inactive

CCCCCCCCCC[Si](C)(C)CCC(=O)NC(Cc1ccc(C)cc1)c1ccccc1 (stereo not given)
Potency [12]: 3.55 µM (active)
Potency [13]: 2.82 µM (active)

COc1ccc2c(c1)CCC1C2CC[C@@]2(C)C1CC[C@@H]2NCCCCCCN1C(=O)C=CC1=O (stereo not given in full)
max response [20]: 27.3% (inactive)

O=C(O)CNC(=O)C(CS)Cc1ccccc1 (stereo not given)
max response [20]: -3.2% (inactive)
